About 79,000 compounds went through this panel and 15% of them were active in at least one assay; those are over-represented in the sample as a whole. Cut-off read from the data, not from the text of the source: active = growth inhibition above about 70%; inactive = the rest.
How the values were obtained:
[1] = NCI Yeast Anticancer Drug Screen. Data for the rad50 strain (AID 155);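 note: 0% = growth of vehicle-only cultures of the same strain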; details: S. cerevisiae rad50 strain growth inhibition; at 50.0 µM; hits give high values
How it was run: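 DNA repair mutant yeast, compound exposure, growth read-out; inhibition is taken relative to vehicle.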

[2] = NCI Yeast Anticancer Drug Screen. Data for the mec2-1 strain (AID 157); details: S. cerevisiae mec2-1 strain, at 50.0 µM, hits give high values
How it was run: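 Compounds were applied to mec2-1 yeast cells. Their growth was then compared with that of vehicle-treated cultures to give growth inhibition.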

[3] = NCI Yeast Anticancer Drug Screen. Data for the sgs1 mgt1 strain (AID 161);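 note: 0% = growth of cultures given vehicle only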; details: S. cerevisiae sgs1 mgt1 strain, at 50.0 µM, hits give high values
How it was run: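 This yeast growth screen uses a strain with defined DNA-repair lesions; compound-treated growth is compared with vehicle-treated growth.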

[4] = NCI Yeast Anticancer Drug Screen. Data for the cln2 rad14 strain (AID 165);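 note: 0% = growth equal to vehicle treated cultures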; details: S. cerevisiae cln2 rad14 strain, at 50.0 µM, hits give high values
How it was run: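 Strain: cln2 rad14 yeast, altered in cell cycle control and DNA damage repair. Read-out: growth inhibition vs vehicle.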

[5] = NCI Yeast Anticancer Drug Screen. Data for the bub3 strain (AID 167); details: S. cerevisiae bub3 mutant strain, at 50.0 µM, hits give high values
How it was run: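 In this screen, a yeast mutant lacking normal mitotic checkpoint function is challenged with compound. Relative growth versus vehicle gives the inhibition value.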

[6] = NCI Yeast Anticancer Drug Screen. Data for the mlh1 rad18 strain (AID 175); details: S. cerevisiae mlh1 rad18 strain growth inhibition; at 50.0 µM; hits give high values
How it was run: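 A repair-deficient yeast strain is exposed to test compound, and growth is scored relative to vehicle-treated controls.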

Measured: growth inhibition

CC(O)C[N+](=O)[O-] (stereo unspecified)
inactive: [1] 5.35% | [2] 8.65% | [3] -4.6% | [4] -23% | [5] 8.5% | [6] 4.8%

NC1CC2CCCCC2CC1c1ccccc1 (stereo unspecified)
inactive: [1] 14.8% | [2] 19.4% | [3] 18.5% | [4] 11.9% | [5] -5.85% | [6] 18.1%

Cc1cc(N(C)CCCl)ccc1N=Nc1ccccc1C(=O)O
inactive: [1] 36.5% | [2] 10.8% | [3] 36.8% | [4] 6% | [5] 23.4% | [6] 18.8%

CN1C2CCC1CC(OC(=O)C1CCC(C(=O)OC3CC4CCC(C3)N4C)(c3ccccc3)c3ccccc31)C2 (stereo unspecified)
inactive: [1] -45% | [2] -23.9% | [3] -35.3% | [4] -29.9% | [5] -34.4% | [6] -36.7%

CCOP(=O)(OCC)C(C#N)OC(C)(C)C (stereo unspecified)
inactive: [1] 4.4% | [2] 20.4% | [3] 12.2% | [4] -0.25% | [5] 10.3% | [6] 2.35%

Cc1cc(C)cc(C(O)(C(=O)O)c2ccccc2)c1 (stereo unspecified)
inactive: [1] -0.75% | [2] -5.35% | [3] -5.45% | [4] 5.55% | [5] -5.9% | [6] -4.9%

From PubChem BioAssay (NCI)
